Consider 40 compounds from PubChem BioAssay (EPA / NIEHS).

Calls of active or inactive are those of the source. How the source made its calls: active means hit-call score of the fitted dose curve at least 0.9, where 1 is the maximum; inactive means score below 0.9.

The nature of the experiment: ATG_TA_CIS: Attagene CIS-FACTORIAL HepG2 Assay for human TA Basal Promoter (AID 2282964). To be noted: HepG2 Attagene CIS-factorial TA basal promoter reporter; actives raise or lower the signal. The method, then: ATG_CIS is a cell-based, multiplexed-readout assay that uses HepG2, a human liver cell line, with measurements taken at 24 hours after chemical dosing in a 24-well plate.ATG_TA_CIS is one of 52 assay component(s) measured or calculated from the ATG_CIS assay. It is designed to make measurements of mRNA induction, a form of inducible reporter, as detected with fluorescence intensity signals by Reverse transcription polymerase chain reaction (RT-PCR) and Capillary electrophoresis technology.Data from the assay component ATG_TA_CIS was analyzed into 1 assay endpoint. This assay endpoint, ATG_TA_CIS, was analyzed with bidirectional fitting relative to DMSO as the negative control and baseline of activity. Using a type of inducible reporter, measures of mRNA for gain or loss-of-signal activity can be used to understand the background control at the transcription factor-level as they relate to the gene . Furthermore, this assay endpoint can be referred to as a secondary readout, because this assay has produced multiple assay endpoints where this one serves a background control function. To generalize the intended target to other relatable targets, this assay endpoint is annotated to the background measurement intended target family, where the subfamily is internal marker.
Human liver HepG2 cells are transiently transfected with multiple reporter transcription units (MRTUs) in 6-well plates using FuGene 6 reagent (Roche; 3 ml FuGene/1 mg DNA). The MRTU constructs are regulated by a cis-regulating element (promoter). […] A major difference between the CIS and TRANS system is that in CIS activities of endogenous TFs are measured, whereas the TRANS assay evaluates changes in activities of exogenous, chimeric NR-Gal4 proteins. […] At the end of 24 hour incubation, total RNA was isolated using TriZol reagent (Invitrogen). The isolated RNA is then reverse-transcribed using oligo(dT) primer and Mo-MLV reverse transcriptase (Invitrogen) with DNAse I (Ambion) treatment for 30 min. The one-tenth of the produced cDNA was amplified by PCR using Taq DNA polymerase (Invitrogen) and two reporter sequence-specific primers. The PCR products were fluorescently labeled by primer extension with 6-arboxyfluorescein (6-FAM) 5'-labeled reporter sequence-specific primer (2 min at 95 C, 20 s at 68 C and 10 min at 72 C) and these products were digested with 5U of HpaI (New England Biolabs) for 2h at 37 C. The fragments were purified using Qiaquick PCR columns (Qiagen), analyzed on an ABI 3130xL genetic analyzer (Applied Biosystems) with peak positions identified by using a set of X-rhodamine (ROX)-labeled MapMarker1000 molecular weight standards (BioVentures). The raw capillary electrophoresis data was processed using Attagraph software (Attagene).
For the compound `CCCC/C=C\CCCCCCCCCC=O`, the result was inactive.

Turning to `CN1Cc2c(N)cccc2C(c2ccccc2)C1` (stereo not given), the compound was called inactive.

Turning to `CCC(=O)OCc1ccccc1`, the compound was called inactive.

Take `CCCCCCCCCC=O`: the compound was classed as inactive.

For the compound `CCOC(=S)SSC(=S)OCC`, the compound was called inactive.

For the compound `Clc1ccc2c(c1)C(N1CCNCC1)=Nc1ccccc1O2`, the call was inactive.

For `CCCCNC(=O)NS(=O)(=O)c1ccc(C)cc1`, the result was inactive.

In the case of `CC(=O)Nc1ccc(C)cc1C`, the compound was called inactive.

Consider `CC(C)(C)C(=O)c1ccccc1`, for which the call was inactive.

Consider `O=C(O)c1snc(Cl)c1Cl`, for which the compound was classed as inactive.

With `CC(C)(Oc1ccc(CCNC(=O)c2ccc(Cl)cc2)cc1)C(=O)O`, the compound was called inactive.

For the compound `CC(C)CCCCCCCOC(=O)c1ccc(C(=O)OCCCCCCCC(C)C)c(C(=O)OCCCCCCCC(C)C)c1`, the call was inactive.

For the compound `O=C=NC1CCC(CC2CCC(N=C=O)CC2)CC1` (stereo not given), the call was inactive.

As to `CC(=O)C(=O)O`, the compound was classed as inactive.

For the compound `CCCCCC(=O)OCCc1ccccc1`, the compound was called inactive.

With `c1ccc2sc(SN(C3CCCCC3)C3CCCCC3)nc2c1`, the result was inactive.

For `CC(CCO)CCCC(C)(C)O` (stereo not given), the call was inactive.

Take `CC(=O)OCc1ccc2c(c1)OCO2`: the call was inactive.

Regarding `Fc1c(F)c(F)c(Br)c(F)c1F`, the compound was classed as inactive.

As for `CC[Si](OC(C)=O)(OC(C)=O)OC(C)=O`, the outcome was inactive.

On to `COC(C)CCO` (stereo not given), for which the compound was called inactive.

Take `CCCCC(CC)COC(=O)/C=C\C(=O)OCC(CC)CCCC` (stereo not given): the compound was classed as inactive.

Consider `CCCCCCOC(=O)CCCCC`, for which the compound was classed as inactive.

Consider `O=[N+]([O-])c1ccc(C=Cc2ccc([N+](=O)[O-])cc2S(=O)(=O)O)c(S(=O)(=O)O)c1`, for which the call was inactive.

Take `CC(=O)c1c(C)cc(C(C)(C)C)cc1C`: the outcome was inactive.

As to `OCCN1CCNCC1`, the compound was called inactive.

In the case of `COc1cc(C=O)ccc1OC(=O)C(C)C`, the compound was classed as inactive.

Turning to `CNC[C@H](O)c1cccc(O)c1`, the result was inactive.

Regarding `CCCCN`, the compound was called inactive.

Take `Cc1ccc2sc3cccc(C)c3c2c1`: the compound was called inactive.

As for `CC(=O)[O][Al][O]C(C)=O`, the outcome was inactive.

Turning to `CC(C)(CO)[N+](=O)[O-]`, the compound was classed as inactive.

`CC(=O)Nc1ccc(CC(=O)O)cc1`: the outcome was inactive.

For the compound `CC(C)(C)NC(N)=O`, the call was inactive.

For `O=C(O)CCCCCCCCCCC(=O)O`, the call was inactive.

`CC(C)(N)CO`: the compound was called inactive.

Consider `CC(CCO)CCc1ccccc1` (stereo not given), for which the result was inactive.

Take `COC(=O)OC`: the compound was classed as inactive.

As to `COC(=O)c1ccc(C)cc1`, the result was inactive.

Regarding `C=C(C)C(=O)NCCCN(C)C`, the compound was called inactive.
